The list is not random: actives were taken first. Their share in the collection is about 7.4%.
FLuc counter: inhibits or activates purified firefly luciferase, miR-21 counter-screen; purified FLuc, Km substrates, luminescence inhibition; actives 6.9% (n = 360,000); P08659; Potency, µM (doses to about 57.5 µM), for inactives: top-dose activity change, negative = inhibition, actives largely listed as inhibitors;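 further: plate controls were vehicle for no effect and reference inhibitor for full effect; nearly all actives have a fitted effect of over 55% in size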
Target sequence (P08659 whole entry, looked up): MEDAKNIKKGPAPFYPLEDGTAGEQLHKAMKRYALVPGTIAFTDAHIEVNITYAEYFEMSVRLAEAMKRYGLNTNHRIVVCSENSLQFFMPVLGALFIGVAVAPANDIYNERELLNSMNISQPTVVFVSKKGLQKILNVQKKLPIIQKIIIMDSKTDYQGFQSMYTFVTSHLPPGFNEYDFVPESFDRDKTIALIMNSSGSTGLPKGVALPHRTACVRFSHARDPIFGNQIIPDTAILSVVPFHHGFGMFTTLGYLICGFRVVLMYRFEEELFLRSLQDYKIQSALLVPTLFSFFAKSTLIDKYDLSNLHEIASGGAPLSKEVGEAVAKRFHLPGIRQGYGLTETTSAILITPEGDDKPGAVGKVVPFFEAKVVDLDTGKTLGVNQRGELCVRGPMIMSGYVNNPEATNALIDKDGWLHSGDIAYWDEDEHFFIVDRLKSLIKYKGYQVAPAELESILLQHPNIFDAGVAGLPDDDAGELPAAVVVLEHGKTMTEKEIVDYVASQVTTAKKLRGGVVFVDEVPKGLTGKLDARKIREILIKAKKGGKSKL
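Purified P. pyralis luciferase (10nM final) with 10uM D-luciferin and 10uM ATP (Km levels) in 50mM Tris acetate pH 7.5, 10mM Mg acetate, 0.01% Tween-20, 0.05% BSA; qHTS 6-point titration, ~60 µM downward; luminescence read.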
SMN2 splice enh: enhancers of SMN2 splice variant expression; HEK293 SMN2-luciferase splicing reporter, luminescence, 30-36 h; Potency, µM (highest dose often 46.1 µM), without a hit: top-dose activity change, positive = activation, actives largely listed as activators; actives 2.8% (n = 210,000); further: % of control where 0% means no effect; nearly all actives have a fitted effect of over 55% in size
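qHTS luciferase splicing reporter: luminescence rises when SMN2 exon 7 is included in transfected HEK293 cells. Compound exposure lasted 30-36 h at 37C, with 4.5 mM final sodium butyrate as control, followed by a ONE-Glo read.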
NPC1 promoter act: activators of NPC1 promoter. Huh7 NPC1 promoter luciferase reporter, 24 h. Potency, µM (top dose mostly 9.22 µM), for the others: at the top dose activation, usual class: activators. actives 2.4% (n = 320,000); further: % of control where 0% means no effect; nearly all actives have a fitted effect of over 60% in size
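Huh7 reporter cells (NPC1 promoter driving luciferase) are dosed with compound for 24 h at 37 °C, 5% CO2; luciferase detection reagent is then added and luminescence measured after 10 min at ambient temperature.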
Rab9 prom act: activates the Rab9 promoter; Huh7 Rab9 promoter-luciferase reporter, luminescence, 24 h; Potency, µM (titrated, usually from 9.22 µM), without a hit: at the highest dose activation, negative = inhibition, usual class: activators; actives 2.8% (n = 320,000); further: % of control where 0% means no effect; nearly all actives have a fitted effect of over 60% in size
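Cells were plated at 1500 per well in reduced-serum medium with 10% FBS and left 2 h. Compound in DMSO was then added for 24 h at 37 °C. Reporter signal was read by luminescence after 10 min with luciferase detection reagent.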
ELG1 genotox: inducers of genotoxicity in HEK293T ELG1-luciferase cells; actives 1.3% (n = 330,000); HEK293T ELG1-luciferase reporter, luminescence, 16 h; AID 504466; Potency, µM (highest dose often 46 µM), inactives show top-dose activity change, positive = activation, hits mostly activators; further: % of control where 0% means no effect; nearly all actives have a fitted effect of over 60% in size
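Genotoxic stress is detected as increased luminescence from luciferase-tagged ELG1 in HEK293T cells, measured with ONE-Glo after a 16 hr treatment at 37 °C.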
Active calls of the source: *; ? = inconclusive; · = no result shown; [ ] = dose if it differs, or a comment. The call rests on the fitted dose curve; in most records, active means well fitted curve in the direction sought with a large enough effect; inconclusive means small, poorly fitted or top-dose-only effect, or another doubt; inactive means no such curve, though single readings can be large; an effect the other way counts as inactive or inconclusive. Potency means the concentration at half of the fitted maximal effect.

SMILES	FLuc counter	SMN2 splice enh	NPC1 promoter act	Rab9 prom act	ELG1 genotox
Cn1cc(CN2CCC(C(=O)Nc3ccc(Oc4ccccc4F)cc3)CC2)cn1	-1.2%	·	0.2%	2.8%	-2.5%
O=C(Cn1c(=O)n(Cc2nc(-c3ccccc3)no2)c(=O)c2cc3c(cc21)OCO3)Nc1cccc(C(F)(F)F)c1	5.4%	·	·	·	·
Cc1ccsc1C(=O)Nc1ccc2c(c1)OCCO2	1.9µM*	2.24µM*	1.26µM*	0.631µM*	2.06µM*
CC1CCc2nc3ccccc3c(C(=O)OCC(=O)N3CCc4ccccc43)c2C1 (stereo not drawn)	4.78µM*	2.5%	0.2%	-1.3%	-10.5%
O=C(Nc1ccc(-c2ccccc2)cc1)c1ccco1	4.0%	-4.1%	-4.0%	0.5%	8.5%
CC1CCc2sc(C(=O)NCCCn3ccnc3)cc2C1 (stereo not drawn)	1.5%	·	0.9%	-2.4%	-9.9%
COc1ccccc1N1CCN(c2ccc3ccccc3n2)CC1	0.953µM*	·	0.316µM*	0.316µM*	?
CCc1ccc(NC(=O)c2cc(S(=O)(=O)N3CCCC3)ccc2F)cc1	-9.4%	·	·	·	·
C/C(=N/NC(=O)c1ccc2nc[nH]c2c1)c1cccs1	10.7µM*	11.2µM*	2µM*	1.41µM*	?
c1cncc(CNc2ncncc2-c2ccc3c(c2)OCO3)c1	·	-5.8%	·	·	·
COc1ccc(Cn2c(-c3ccco3)nc3oc4cc(OC)ccc4c(=O)c3c2=O)cc1	?	3.8%	3.16µM*	3.98µM*	?
CCOc1ccc(N(CC)S(=O)(=O)N2CCCC(C(=O)Nc3ccc(NC(C)=O)cc3)C2)cc1 (stereo not drawn)	6.5%	·	·	·	·
CC(=O)c1cccc(NC(=S)NC(=O)c2cccc(C)c2)c1	4.26µM*	15.8µM*	?	3.16µM*	?
COc1ccccc1NC(=S)NNC(=O)c1c(Cl)c(C)nn1C	15.1µM*	-14.1%	-1.8%	7.7%	-6.4%
CCOC(=O)C1CCN(C(=O)CSc2nc3ncccc3[nH]2)CC1	-1.1%	·	-0.3%	-0.7%	2.3%
Cc1cc(C(=O)CN2C(=O)NC(C)(c3ccccc3)C2=O)c(C)n1CC1CCCO1 (stereo not drawn)	16.9µM*	19.4%	10.3%	1.5%	1.0%
Cc1oc(/N=C/c2ccccc2)c(C#N)c1C	12µM*	·	2.1%	3.5%	0.6%
CCC(=O)Nc1nc2ccc(NC(C)=O)cc2s1	?	18.3%	23.9%	?	?
O=C(O)c1ccccc1C(=O)Nc1ccc(Br)c(C(F)(F)F)c1	19µM*	·	-3.6%	-0.3%	1.2%
CC1Cc2ccccc2N1Cc1cc(=O)c(OCC(=O)NCCc2ccccc2)co1 (stereo not drawn)	0.8%	·	0.6%	-3.4%	-1.8%
COc1ccccc1NC(=S)NNC(=O)c1ccccc1Br	?	5.01µM*	22.3%	?	10.0%
Cc1cc(C)nc(NC(=O)CSc2nc3ccccc3s2)n1	12µM*	6.2%	?	3.16µM*	5.8µM*
Nc1c(C(=O)Nc2ccccc2)nnn1-c1ccc2c(c1)OCCO2	0.849µM*	·	0.224µM*	0.1µM*	0.184µM*
NC1=NC(=O)/C(=C/c2ccc(Cl)cc2Cl)S1	-13.6%	·	-1.2%	11.8%	4.8%
C/C(=N\NC(=O)c1cccs1)c1ccncc1	·	·	16.2%	2.3%	5.6%
SMILES	FLuc counter	SMN2 splice enh	NPC1 promoter act	Rab9 prom act	ELG1 genotox
COc1cccc(C(=O)c2sc(NC(C)C)nc2N)c1	-13.3%	20µM*	-6.5%	-1.0%	-5.2%
Cc1cccc(CCN=c2c([N+](=O)[O-])nn(-c3ccccc3)n2O)c1	1.3%	-33.3%	4.5%	-1.8%	-0.4%
CCOc1ncccc1C(=O)Nc1ccc(C(=O)Nc2ccc(OC)cc2)cc1	3.1%	·	-5.4%	-4.2%	3.2%
COC(=O)Cc1ccc(NC(=O)c2ccc(C(C)(C)C)cc2)cc1	1.35µM*	-86.9%	-29.2%	-19.2%	-22.6%
CCOc1ccc(Br)cc1C(=O)N/N=C/c1cccc(C)n1	2.3%	·	1.0%	-2.1%	1.0%
Cc1cc(C(=O)N/N=C/c2ccc(O)c([N+](=O)[O-])c2)n[nH]1	?	-6.0%	-3.6%	-5.0%	-2.2%
COCCCNC(=O)/C(C#N)=C/c1ccc(F)cc1	-14.3%	13.2%	-3.9%	0.7%	-0.1%
O=C1CC2(CCN(C(=O)COc3ccc(Cl)cc3)CC2)Oc2ccccc21	4.0%	·	-3.0%	-4.7%	6.6%
Cc1ccc(S(=O)(=O)Nc2ccc(-c3cn4ccc(C)cc4n3)cc2)cc1	?	·	-2.4%	12.1%	-3.9%
COc1cc(O)c2c(=O)cc(-c3ccc(OC)c(-c4c(O)cc(O)c5c(=O)cc(-c6ccc(O)cc6)oc45)c3)oc2c1	·	5.4%	·	·	·
Cc1cccc(-n2c(SCc3cc(=O)n4c(C)cccc4n3)nc3[nH]ncc3c2=O)c1	-7.5%	-13.9%	1.9%	-3.2%	-8.2%
COC(=O)C1CCN(C(=O)/C=C/c2ccccc2)CC1	?	14.1µM*	1.41µM*	1µM*	13.5%
O=C(COC(=O)c1ccco1)c1ccc2ccccc2c1	2.39µM*	-14.6%	-2.2%	9.2%	10.2%
COc1cccc(NC(=O)COC(=O)c2ccc3c(c2)OCO3)c1	-13.9%	·	-1.2%	0.2%	1.4%
Cc1ccc(C(=O)Nc2nc(-c3ccc(F)cc3)cs2)o1	30.1µM*	·	13.3%	17.1%	-0.8%
O=C(COC(=O)c1cc2ccccc2o1)c1ccccc1	6.01µM*	-6.7%	-2.1%	-2.4%	?
C/C(=N\Nc1ccccc1)c1cc2ccccc2oc1=O	21.3µM*	·	9.8%	25.4%	11.9%
Cc1ccc(C(=O)Nc2c(C)cc(C)c3cccnc23)cc1	?	·	-3.8%	5.1%	2.4%
O=C(COc1ccccc1C(=O)Nc1ccccc1)NCCc1ccccc1	-2.4%	6.0%	-4.5%	5.4%	-1.8%
COc1cc(OC)c(N(C)C(=O)CSc2c3c(nc4ccc(Cl)cc24)CCCC3)cc1Cl	-5.9%	-46.9%	·	·	·
CN(C)C(=O)c1ccc(S(=O)(=O)NCc2ccccc2Cl)s1	4.9%	·	·	·	·
COc1ccccc1Nc1nc(-c2sc(N)nc2C)cs1	?	·	-0.3%	3.3%	1.1%
COc1ccc(C(=O)Nc2cccc(/C=C(\CCC(=O)O)c3nc4ccccc4s3)c2)cc1	9.53µM*	·	3.16µM*	?	0.5%
CCn1c(COc2ccc(C)cc2)nc2ccccc21	8.49µM*	·	?	2.82µM*	13.4%
O=C(Nc1ccnn1C1CCN(C(=O)Cc2ccccc2F)CC1)C1CC1	6.1%	·	8.0%	15.4%	-5.7%

Compound activity as filed in PubChem BioAssay.
